D2 PAM-1 – HTS Assay for Positive Allosteric Modulators of the Human D2 Dopamine Receptor: Primary Screen for Potentiators. D(2) dopamine receptor (Homo sapiens), P14416. HEK293 T-REx D2, calcium flux, EC20 dopamine potentiation. potentiation, % at 10 µM. 340,000 compounds, 0.34% hits;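 active = potentiation over 3 SD above the plate norm, cut at about 30% in these data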; note: 0% is about no effect
Target sequence (P14416 whole entry, looked up): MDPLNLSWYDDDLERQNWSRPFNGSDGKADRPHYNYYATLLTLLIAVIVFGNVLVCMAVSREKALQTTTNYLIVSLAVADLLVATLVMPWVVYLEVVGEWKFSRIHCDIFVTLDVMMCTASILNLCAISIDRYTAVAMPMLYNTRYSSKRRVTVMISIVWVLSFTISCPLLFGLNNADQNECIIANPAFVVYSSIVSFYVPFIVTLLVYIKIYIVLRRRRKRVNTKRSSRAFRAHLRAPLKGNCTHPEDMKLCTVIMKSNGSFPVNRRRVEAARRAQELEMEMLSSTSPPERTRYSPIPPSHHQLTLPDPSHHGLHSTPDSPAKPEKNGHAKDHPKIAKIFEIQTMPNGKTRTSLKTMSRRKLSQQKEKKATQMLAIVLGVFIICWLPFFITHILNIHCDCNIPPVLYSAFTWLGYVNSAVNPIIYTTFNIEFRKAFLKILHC
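Potentiation of an EC20 dopamine calcium response is measured in a force-coupled, tetracycline-inducible Hek293 Trex D2 line. Compound-only kinetic reads over 180 s flag agonists before dopamine addition.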
D2 ag-1 – Beta-Arrestin HTS for Positive Allosteric Modulators of the Human D2 Dopamine Receptor: Agonists; D(2) dopamine receptor (Homo sapiens), P14416; DiscoveRx PathHunter D2 beta-arrestin, luminescence, 90 min; 100% = 57 uM dopamine signal; activation, % (test concentration not listed); 360,000 compounds, 0.084% hits; in the data active = activation above about 40%
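Agonist mode: compounds alone added to overnight-plated D2 PathHunter cells for 90 min at 37 C, with 57 uM final dopamine (EC100) defining full response. Beta-arrestin recruitment detected by chemiluminescent reagent, read after 1 h at ambient temperature.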
D2 PAM-2 – Beta-Arrestin HTS for Positive Allosteric Modulators of the Human D2 Dopamine Receptor: Potentiators. AID 624464, 2012. D(2) dopamine receptor (Homo sapiens), P14416. potentiation, % (no concentration beside the values). DiscoveRx D2 beta-arrestin cells, luminescence, 90 min; 100% = 57 uM dopamine signal. 360,000 compounds, 0.23% hits; in the data active = potentiation above about 50%
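PathHunter beta-arrestin assay in DiscoveRx D2 cells. Compounds were added with an EC20 of dopamine (50 nM final) for 90 min at 37 deg C. Luminescence was read 1 h after detection reagent, with 57 uM dopamine as the EC100 control.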
D2 ag-2 – HTS Assay for Allosteric Agonists of the Human D2 Dopamine Receptor: Primary Screen for Agonists; HEK293 T-REx D2 cells, calcium flux agonist mode; 340,000 compounds, 0.53% hits; activation, % at 2 µM; D(2) dopamine receptor (Homo sapiens), P14416; AID 485358, 2010;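 active = activation over 3 SD above normal in the single-dose calcium agonist read, cut at about 30% in these data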; note: 0% is about no effect
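In this primary screen, compounds producing a positive calcium signal within 180 s of addition to tetracycline-induced, force-coupled HEK293 Trex D2 cells are flagged; cells are dye-loaded with a no-wash calcium kit beforehand.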
D2 antag – HTS Assay for Allosteric Antagonists of the Human D2 Dopamine Receptor: Primary Screen for Antagonists | D(2) dopamine receptor (Homo sapiens), P14416 | HEK293 TREx D2 cells, calcium flux, dopamine EC80 | inhibition, % at 10 µM | 340,000 compounds, 2% hits | AID 485344, 2010; in the data active = inhibition above about 30%; inactive = below that, where a call was filed; note: 0% is about no effect
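HEK293 T-REx D2 cells, tet-induced, calcium dye no-wash. Cpd pintool add, 180 s kinetic, then EC80 DA, 180 s kinetic. Ca flux read.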
The depositor's hits bear a star; x = not tested or not shown. Sampled rows, rich in hits. Any-hit rate of the full collection: about 2.4%.

SMILES	D2 PAM-1	D2 ag-1	D2 PAM-2	D2 ag-2	D2 antag
COc1ccc(C(=O)NCc2ccccc2CN2CCCC2)cc1S(=O)(=O)N1CCOCC1	-23.1	-6.7	-16.8	0.3	45.2*
COc1cccc(CCNC(=O)c2c(O)nc3ccccn3c2=O)c1	-4.4	x	x	x	x
COc1cccc(C(=O)Nc2nc(-c3nnn(-c4ccccc4C(F)(F)F)c3C)ns2)c1	x	x	x	0.4	x
CN(C)/C=N/c1ncc(C(=O)c2ccc(Cl)cc2)s1	-10.9	-0.4	-16.3	0.9	56.6*
COC(=O)c1ccc(NC(C)C(=O)OC)c([N+](=O)[O-])c1 (stereo not drawn)	-10.1	1.2	2.7	-0.8	42.8*
CN1CCN(c2ccc(Cl)cc2NC(=O)CC2OC(=O)c3ccccc32)CC1 (stereo not drawn)	-13.7	-7.2	-28.2	0.7	38.5*
COc1ccc(NC(=O)c2cc(=O)c3ccc(C)c(C)c3o2)cc1Cl	-4.5	x	x	-0.5	x
O=c1c2nncn2c2cc(C(F)(F)F)ccc2n1CCNc1ncc(C(F)(F)F)cc1Cl	-3.5	-5.4	-2.3	-1.9	-14.6
OC(COCc1ccccc1)CN1CCc2ccccc2C1 (stereo not drawn)	-26.6	-0.9	-27.5	-0.3	46.9*
C=CCOc1ccc(/C=C/C(=O)OCC(=O)NC2CCCCCCC2)cc1	-16.5	-2.7	-6.2	0.6	42.6*
CN(C)Cc1c(O)ccc2cc(-c3nc4ccccc4n3C)c(=O)oc12	3.7	2.9	-2.3	20.2	13.9
O=C(C1CCN(Cc2cccs2)CC1)N1CCN(Cc2ccc3c(c2)OCO3)CC1	x	-1.4	-16.4	0.6	-3.4
O=C(NCCN1CCOCC1)c1cc2sccc2n1Cc1ccc(F)cc1	-26.0	-2.1	-16.1	0.1	37.8*
Cc1c(C)n(C)c2ccc(C(=O)N3CCN(c4ccccc4)CC3)cc12	-6.2	-2.3	1.9	1.0	x
Cc1ccccc1NS(=O)(=O)c1ccc2[nH]cc(C(=O)NCCc3ccccc3)c(=O)c2c1	-7.2	x	x	0.2	x
Cc1ccccc1-c1cc(C(=O)NCc2ccc3c(c2)OCO3)n(CC2CC(c3cccnc3)=NO2)n1 (stereo not drawn)	6.0	1.5	-17.7	-1.9	82.9*
CC(C)(C)C(=O)Nc1nc(-c2ccc3c(c2)OCO3)cs1	21.6	-2.7	-18.2	-0.6	-2.5
Cc1cc(=O)oc2cc(OCC(=O)N3CCOCC3)ccc12	48.5*	-6.1	-9.5	-0.1	1.9
Cc1ccc(-c2csc3ncnc(N4CCN(Cc5ccccc5)CC4)c23)cc1	x	-2.1	-2.9	x	x
c1ccc2c(c1)CCCN2Cc1nnnn1CC1CCCO1 (stereo not drawn)	32.3*	-6.6	-9.5	-0.2	-21.8
Cc1ccc(-c2nc(NC(=O)CSc3ncnc4sc5c(c34)CCC(C)C5)ns2)cc1 (stereo not drawn)	3.9	x	x	0.4	x
C=CCn1c(SCC(=O)Nc2sccc2C#N)nc2sc(C)c(C)c2c1=O	-0.7	1.2	-11.8	0.6	32.2*
CN(CC(=O)Nc1cccc(F)c1)CC(=O)N1CCc2ccccc21	-17.2	1.9	-11.8	0.0	16.7
CN1CCN(c2nc(NCc3ccco3)nc(N)c2[N+](=O)[O-])CC1	-23.6	-0.2	-23.6	-0.6	77.2*
CCN1CCN(c2oc(-c3ccc(COc4ccc(C)cc4)o3)nc2C#N)CC1	-9.0	x	x	-1.6	x
CN(CC1CCN(CCc2cccc(C(F)(F)F)c2)CC1)C(=O)c1ccc(F)cc1	-19.5	5.3	-25.7	-0.3	58.3*
N=C1/C(=C/c2cccn2Cc2ccc(F)cc2)C(=O)N=C2SC=CN12	-0.4	-1.7	9.8	-0.8	14.8
O=C(O)/C(=C\c1cccs1)Sc1nnc(-c2ccc(F)cc2)o1	0.8	-2.1	-2.8	1.1	35.0*
